Results: PubChem BioAssay (NCATS)
Values joined by “and” are separate entries in the source; they are usually repeats but may differ in a detail not shown here. Equal values may be shown once. Values without a mark were called inactive. Results filed as inconclusive are left out. Active and inactive are the calls of the source. Unless noted, calls come from the whole dose curve; as a rule, active = well fitted curve in the direction sought with a large enough effect; inconclusive = small, poorly fitted or top-dose-only effect, or another doubt; inactive = no such curve, though single readings can be large; an effect the other way counts as inactive or inconclusive.

Test system: not listed separately
Test: S16 Schwann cell PMP22 intronic element beta-lactamase assay (AID 624044; calls by dose curve;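 note: 0% = DMSO and -100% = potassium clavulanate positive control; nearly all actives have a fitted effect of over 15% in size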)
Conditions: S16 rat Schwann cells, PMP22 element beta-lactamase FRET, 24 h; series mostly up to 17.1 µM; ratio activity, negative = inhibition: at the top concentration
How it was run: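 Rat S16 Schwann cells with beta-Lac driven by a PMP22 intronic element, compound-treated 24 h at 37 °C. LiveBLAzer FRET B/G read: 460 nm normalized to potassium clavulanate vs DMSO; 535 nm FRET as viability; concentration-effect curves classified.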

In order of falling “ratio activity, negative = inhibition” value:
1. CN1CCCC[C@@H]1CCN1c2ccccc2Sc2ccc(S(C)=O)cc21 (stereo partly drawn)  2.47% [at 38.3 µM]
2. O=C(Cc1cccs1)NC1C(=O)N2C(C(=O)[O-])=C(C[n+]3ccccc3)CSC12 (stereo not drawn)  1.77% [at 38.3 µM]
3. C[N+](C)(C)CC(O)CC(=O)O (stereo not drawn)  -9.56% [at 38.3 µM]

In order of falling “ratio activity, negative = inhibition” value:
1. C[C@@H]1CCC[C@H](C)N1NC(=O)c1ccc(Cl)c(S(N)(=O)=O)c1  4.41%
2. CN(C)CC/C=C1\c2ccccc2CSc2ccccc21  3.24%
3. CC(C)N1CCN(c2ccc(OC[C@@H]3CO[C@@](Cn4cncn4)(c4ccc(Cl)cc4Cl)O3)cc2)CC1  -19.1%

Test system: not listed separately
Test: qHTS assay for small molecule agonists of the antioxidant response element (ARE) signaling pathway (AID 651741; active = well fitted activation curve with a large enough effect in the signal ratio; the % refers to the signal ratio; note: potency is the fitted concentration of half-maximal effect; for activation: % of control where 0% means no effect)
Conditions: HepG2 ARE-bla reporter, beta-lactamase FRET ratio, 16 h; series mostly up to 96 µM; activation: at the top concentration
How it was run: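 Seeding 2,000 ARE-bla HepG2 cells per well preceded a 5 h incubation at 37 C/5% CO2 and a 16 h compound exposure at 37 C. Beta-lactamase reporter activity was then quantified by fluorescence after 2 h with LiveBLAzer B/G FRET substrate.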

In order of rising “activation” value:
1. Cc1occc(=O)c1O  7.37%
2. C=CC(C)(O)CCC=C(C)C (stereo not drawn)  10.7%

For `CC1=CC(=O)CC(C)(C)C1(O)/C=C/C(C)=C\C(=O)O` (stereo not drawn), the Potency was 37.6 µM (active).

Test system: not listed separately
Test: qHTS assay for small molecule activators of the nuclear factor-kappa B (NF-kB) signaling pathway (AID 651749; active = well fitted activation curve with a large enough effect in the signal ratio; the % refers to the signal ratio; note: % of control where 0% means no effect)
Conditions: NF-kB-bla ME-180 cells, beta-lactamase FRET ratio, 16 h; hits give high values
How it was run: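 Stably transfected ME-180 line; NF-kB response element upstream of beta-lactamase. Treatment: compound or DMSO, 16 hr. Detection: fluorescent FRET substrate.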

In order of falling activation:
1. CC1=CC(=O)CC(C)(C)C1(O)/C=C/C(C)=C\C(=O)O (stereo not drawn)  1.73%
2. COS(C)(=O)=O  0.279%
3. Cc1occc(=O)c1O  -0.401%

In the case of `C=C(C)[C@H]1CC=C(C)C(=O)C1`, the activation is reported as -0.312% and 0.229%.

Test system: not listed separately
Test: qHTS assay for small molecule disruptors of the mitochondrial membrane potential - 1 hr assay (AID 651754; calls by dose curve; note: % is set by controls: 0 for no effect and ±100 for the full control effect; nearly all actives have a fitted effect of over 35% in size)
Conditions: series mostly up to 92.2 µM; ratio change, negative = depolarisation: at the top concentration
How it was run: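 Steps: seed HepG2 cells and let attach overnight; pin-transfer compound or vehicle; incubate 1 hr at 37C; add Mito-MPS dye for 30 min; read two-channel fluorescence for monomer and aggregate forms.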

In order of falling “ratio change, negative = depolarisation” value:
1. Cc1occc(=O)c1O  9.02%
2. COS(C)(=O)=O  3.64%
3. C=C(C)[C@H]1CC=C(C)C(=O)C1  1.54%
4. C=CC(C)(O)CCC=C(C)C (stereo not drawn)  0.541%
5. CC1=CC(=O)CC(C)(C)C1(O)/C=C/C(C)=C\C(=O)O (stereo not drawn)  -2.84%

Test system: not listed separately
Test: qHTS assay for small molecule disruptors of the mitochondrial membrane potential - 5 hr assay (AID 651755; calls by dose curve; note: % is set by controls: 0 for no effect and ±100 for the full control effect; nearly all actives have a fitted effect of over 40% in size)
Conditions: JC-1-type ratio dye; series mostly up to 92.2 µM; ratio change, negative = disruption: at the top concentration
How it was run: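 HepG2, 2,000 cells/well, overnight attach; cpd or DMSO 5 hr, 37C/5% CO2; Mito-MPS 30 min 37C; fluor 490/535 + 540/590 nm.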

In order of rising “ratio change, negative = disruption” value:
1. COS(C)(=O)=O  -0.325%
2. C=C(C)[C@H]1CC=C(C)C(=O)C1  0.504%
3. Cc1occc(=O)c1O  1.17%
4. C=CC(C)(O)CCC=C(C)C (stereo not drawn)  2.9%
5. CC1=CC(=O)CC(C)(C)C1(O)/C=C/C(C)=C\C(=O)O (stereo not drawn)  5.21%

Molecular target: Tumor necrosis factor (Homo sapiens) (UniProt P01375)
Sequence (P01375 whole entry, looked up): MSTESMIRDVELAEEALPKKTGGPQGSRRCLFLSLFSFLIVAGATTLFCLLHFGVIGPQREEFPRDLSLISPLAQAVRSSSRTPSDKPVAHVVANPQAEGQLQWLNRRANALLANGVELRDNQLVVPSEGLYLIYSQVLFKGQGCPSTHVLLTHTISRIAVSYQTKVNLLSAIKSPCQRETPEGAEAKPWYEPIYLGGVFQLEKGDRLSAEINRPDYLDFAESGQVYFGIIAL
Test: qHTS assay to identify small molecules that stimulate Tumor Necrosis Factor-alpha (TNF-alpha) secretion (AID 651757; active = well fitted curve in the direction sought with a large enough effect in the signal ratio; the % refers to the signal ratio; note: 0% is about no effect)
Conditions: Human cells, HTRF 665/615 ratio; series mostly up to 92.2 µM; activation (TNF-alpha secretion): at the top concentration
How it was run: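 Secreted TNF-alpha from compound-treated THP-1 cells (17 hrs, 37 C) was quantified with a homogeneous time-resolved fluorescence antibody assay.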

In order of rising “activation (TNF-alpha secretion)” value:
1. C=CC(C)(O)CCC=C(C)C (stereo not drawn)  -0.174%
2. C=C(C)[C@H]1CC=C(C)C(=O)C1  0.0663%
3. CC1=CC(=O)CC(C)(C)C1(O)/C=C/C(C)=C\C(=O)O (stereo not drawn)  0.0864%
4. Cc1occc(=O)c1O  0.106%
5. COS(C)(=O)=O  1.36%

Test system: not listed separately
Test: qHTS assay for environmental chemicals that activate the Aryl hydrocarbon Receptor (AhR) signaling pathway (AID 651777); note: % of control where 0% means no effect; nearly all actives have a fitted effect of over 15% in size
Conditions: 1A2-DRE human hepatoma cells, luciferase, 24 h; hits give high values
How it was run: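 AhR activation is scored as a rise in luciferase from a stable DRE–CYP1A2 promoter construct in human hepatoma cells. Treatment lasts 24 hr at 37 C; detection uses One-Glo after 30 min at room temperature.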

In order of falling activation:
1. Cc1occc(=O)c1O  0.287%
2. COS(C)(=O)=O  -0.488%
3. CC1=CC(=O)CC(C)(C)C1(O)/C=C/C(C)=C\C(=O)O (stereo not drawn)  -0.944%

For `C=C(C)[C@H]1CC=C(C)C(=O)C1`, the activation was -0.835% and 2.01%.
For `C=CC(C)(O)CCC=C(C)C` (stereo not drawn), the activation was -0.577% and 0.957%.

Molecular target: Peroxisome proliferator-activated receptor alpha (Homo sapiens) (UniProt Q07869)
Sequence (Q07869 whole entry, looked up): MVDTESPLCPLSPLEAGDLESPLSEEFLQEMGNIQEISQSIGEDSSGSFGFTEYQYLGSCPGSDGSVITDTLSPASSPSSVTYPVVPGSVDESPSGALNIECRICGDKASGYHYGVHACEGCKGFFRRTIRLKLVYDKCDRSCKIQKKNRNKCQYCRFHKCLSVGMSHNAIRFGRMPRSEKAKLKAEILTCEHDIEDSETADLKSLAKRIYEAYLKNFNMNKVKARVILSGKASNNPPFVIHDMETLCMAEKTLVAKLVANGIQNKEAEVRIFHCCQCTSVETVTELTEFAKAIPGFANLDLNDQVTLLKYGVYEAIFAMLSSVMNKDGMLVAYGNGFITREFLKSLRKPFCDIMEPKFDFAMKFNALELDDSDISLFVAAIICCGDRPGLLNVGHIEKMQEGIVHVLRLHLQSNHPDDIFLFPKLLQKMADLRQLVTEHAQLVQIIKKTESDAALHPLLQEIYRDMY
Test: qHTS assay for small molecule agonists of the peroxisome proliferator-activated receptor alpha (PPARalpha) signaling pathway (AID 651778); note: % of control where 0% means no effect
Conditions: PathHunter PPARalpha complementation, chemiluminescence, 6 h; hits give high values
How it was run: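 Chemiluminescence from complemented enzyme reported PPARalpha activation in cells after 6 hr of compound treatment at 37 C. The detection reagent was incubated for 60 min at room temperature, and compounds were scored as agonists.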

In order of rising max response:
1. Cc1occc(=O)c1O  -2.16%
2. COS(C)(=O)=O  5.12%
3. CC1=CC(=O)CC(C)(C)C1(O)/C=C/C(C)=C\C(=O)O (stereo not drawn)  6.6%

In the case of `C=C(C)[C@H]1CC=C(C)C(=O)C1`, the max response is reported as -1.19% and -3.66%.
With `C=CC(C)(O)CCC=C(C)C` (stereo not drawn) the max response was -3.46% and 0.843%.

Molecular target: Nuclear receptor ROR-gamma (Homo sapiens) (UniProt P51449)
Sequence (P51449 whole entry, looked up): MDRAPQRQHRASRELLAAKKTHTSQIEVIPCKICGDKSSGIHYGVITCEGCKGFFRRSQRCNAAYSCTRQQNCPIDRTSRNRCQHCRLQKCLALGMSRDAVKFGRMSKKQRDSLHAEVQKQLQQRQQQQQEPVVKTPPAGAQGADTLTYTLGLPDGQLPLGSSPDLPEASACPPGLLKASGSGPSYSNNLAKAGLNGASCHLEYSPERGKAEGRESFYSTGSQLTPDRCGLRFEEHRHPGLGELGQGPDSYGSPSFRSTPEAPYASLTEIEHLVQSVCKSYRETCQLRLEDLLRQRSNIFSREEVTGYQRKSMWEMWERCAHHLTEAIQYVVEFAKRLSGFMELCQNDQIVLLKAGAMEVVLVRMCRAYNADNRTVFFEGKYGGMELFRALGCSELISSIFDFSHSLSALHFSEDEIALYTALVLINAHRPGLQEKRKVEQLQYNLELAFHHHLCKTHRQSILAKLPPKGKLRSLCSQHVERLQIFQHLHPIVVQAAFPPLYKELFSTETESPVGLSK
Test: qHTS assay for small molecule antagonists of the retinoid-related orphan receptor gamma (ROR-gamma) signaling pathway (AID 651802);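 note: CHO cells with doxycycline-induced ROR-gamma expression; % is set by controls: 0 for no effect and ±100 for the full control effect; nearly all actives have a fitted effect of over 60% in size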
Conditions: ROR-gamma antagonist cell reporter assay; series mostly up to 92.2 µM; activity change, negative = inhibition: at the top concentration
How it was run: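 Antagonism is scored as a fall in luminescence from a RORE-luciferase reporter in CHO cells expressing ROR under a TET-inducible promoter, measured 16hr after doxycycline induction in the presence of compound.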

In order of falling “activity change, negative = inhibition” value:
1. CC1=CC(=O)CC(C)(C)C1(O)/C=C/C(C)=C\C(=O)O (stereo not drawn)  21.8%
2. COS(C)(=O)=O  16.9%
3. Cc1occc(=O)c1O  -4.42%

Test system: not listed separately
Test: qHTS assay for small molecule agonists of the antioxidant response element (ARE) signaling pathway measured by Nrf2-dependant transcriptional activity (AID 720636; active = well fitted curve in the direction sought with a large enough effect in the repeat runs; an effect the other way counts as inactive or inconclusive;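 note: HepG2 cells with an ARE-driven luciferase reporter; % of control where 0% means no effect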)
Conditions: ARE-luc HepG2, Nrf2 luciferase reporter, 16 h; series mostly up to 92.4 µM; activation: at the top concentration
How it was run: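 First, ARE-luc HepG2 cells attached for 6 hr at 37 C in 1% dialyzed FBS medium. Next, compound or DMSO was added and incubated 16 hr. Finally, ONE-Glo reagent was added and luminescence measured after 30 min.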

In order of rising “activation” value:
1. CC1=CC(=O)CC(C)(C)C1(O)/C=C/C(C)=C\C(=O)O (stereo not drawn)  -0.161%
2. Cc1occc(=O)c1O  -0.0877%
3. COS(C)(=O)=O  0.524%

With `C=C(C)[C@H]1CC=C(C)C(=O)C1` the outcome was “inactive”.
In the case of `C=CC(C)(O)CCC=C(C)C` (stereo not drawn), the outcome is reported as “inactive”.

Test system: not listed separately
Test: qHTS assay for small molecule antagonists of the retinoid-related orphan receptor gamma (ROR-gamma) signaling pathway - cell viability counter screen (AID 720652; active = well fitted curve in the direction sought with a large enough effect in the repeat runs; an effect the other way counts as inactive or inconclusive;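 note: CHO reporter cells with doxycycline-induced ROR-gamma expression; compound exposure lasted 16 hr before ATP read; % is set by controls: 0 for no effect and ±100 for the full control effect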)
Conditions: RORgamma reporter cell line viability counter screen; series mostly up to 92.2 µM; activity change, negative = cytotoxicity: at the top concentration
How it was run: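 Cytotoxicity is quantified via intracellular ATP (CellTiter-Glo luminescence) in doxycycline-induced CHO ROR response element-luciferase reporter cells treated with compound for 16 hr at 37 C, 5% CO2.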

In order of falling “activity change, negative = cytotoxicity” value:
1. C=C(C)[C@H]1CC=C(C)C(=O)C1  4.55%
2. C=CC(C)(O)CCC=C(C)C (stereo not drawn)  2.46%
3. Cc1occc(=O)c1O  2.36%
4. CC1=CC(=O)CC(C)(C)C1(O)/C=C/C(C)=C\C(=O)O (stereo not drawn)  -2.41%
5. COS(C)(=O)=O  -9.08%

Test system: not listed separately
Test: qHTS assay for small molecule agonists of the antioxidant response element (ARE) signaling pathway measured by Nrf2-dependant transcriptional activity - cell viability counter screen (AID 720653; active = well fitted curve in the direction sought with a large enough effect in the repeat runs; an effect the other way counts as inactive or inconclusive; note: % is set by controls: 0 for no effect and ±100 for the full control effect)
Conditions: ARE-bla HepG2 viability, CellTiter-Glo ATP luminescence, 16 h; hits give low values
How it was run: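 Cytotoxicity counter screen: intracellular ATP quantified by CellTiter-Glo luminescence in the same ARE-bla HepG2 plates, after 16 h compound exposure and a 2 h beta-lactamase substrate step.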

In order of rising max response:
1. COS(C)(=O)=O  -2.28%
2. Cc1occc(=O)c1O  5.21%
3. CC1=CC(=O)CC(C)(C)C1(O)/C=C/C(C)=C\C(=O)O (stereo not drawn)  6.26%

In the case of `C=C(C)[C@H]1CC=C(C)C(=O)C1`, the max response is reported as -9.52% and 8.39%.
For `C=CC(C)(O)CCC=C(C)C` (stereo not drawn), the max response was 12.9% and 1.07%.

Test system: not listed separately
Test: qHTS assay for cell viability of HEK293 cells (AID 743288); note: % is set by controls: 0 for no effect and ±100 for the full control effect; nearly all actives have a fitted effect of over 50% in size
Conditions: ATP luminescence (CellTiter-Glo), 18 h, hits give low values
How it was run: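 Total intracellular ATP, measured with a luciferase-coupled reagent, indicates the number of viable HEK293 cells. Exposure to test chemicals lasts 18 h at 37 C in 1,536-well format at 2,000 cells/well.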

In order of rising max response:
1. Cc1occc(=O)c1O  0.312%
2. COS(C)(=O)=O  1.66%
3. CC1=CC(=O)CC(C)(C)C1(O)/C=C/C(C)=C\C(=O)O (stereo not drawn)  11%

In the case of `C=C(C)[C@H]1CC=C(C)C(=O)C1`, the max response is reported as -10.1% and -1.01%.
With `C=CC(C)(O)CCC=C(C)C` (stereo not drawn) the max response was 5.28% and -11.2%.

Test system: not listed separately
Test: qHTS assay for cell viability of the p53RE-bla HCT-116 cell line (AID 743292); note: % is set by controls: 0 for no effect and ±100 for the full control effect; nearly all actives have a fitted effect of over 55% in size
Conditions: p53RE-bla HCT-116 viability, ATP luminescence, 16 h; series mostly up to 95 µM; activity change, negative = cytotoxicity: at the top concentration
How it was run: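 Quantitative high-throughput format: compounds in DMSO were pinned onto p53RE-bla HCT-116 cells (4,000/well) and incubated 16 h at 37 C. Total intracellular ATP, read by CellTiter-Glo luminescence, reflects viable cell number.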

In order of falling “activity change, negative = cytotoxicity” value:
1. CC1=CC(=O)CC(C)(C)C1(O)/C=C/C(C)=C\C(=O)O (stereo not drawn)  -0.142%
2. COS(C)(=O)=O  -1.32%
3. Cc1occc(=O)c1O  -5.65%

In the case of `C=C(C)[C@H]1CC=C(C)C(=O)C1`, the outcome is reported as “inactive”.
For `C=CC(C)(O)CCC=C(C)C` (stereo not drawn), the outcome was “inactive”.

Test system: not listed separately
Test: Viability counterscreen for antagonist of constitutive androstane receptor (CAR) against the NCATS DSHEA and TCM libraries (AID 1794837);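 note: compound exposure lasted 24 h before viability reading; 0% is about no effect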
Conditions: CAR reporter cell line viability counterscreen, qHTS; series mostly up to 40 µM; viability change, negative = cytotoxic: at the top concentration
How it was run: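 Viability was measured by CellTiter-Fluor fluorescence (405/540 nm, 1 hr) in HepG2-CYP2B6-hCAR cells. Cells were co-treated 24 hr with 48 uM CITCO (final), antagonist mode, and test substances.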

In the case of `COc1ccc2ccc(=O)oc2c1`, the “viability change, negative = cytotoxic” value is reported as 4.37% [at 68.2 µM].

In order of falling “viability change, negative = cytotoxic” value:
1. C=C[C@](C)(O)CCC=C(C)C  11.2%
2. C=C(C)[C@H]1CC=C(C)C(=O)C1  5.02%
3. O=C(/C=C/c1ccc(O)c(O)c1)OC(Cc1ccc(O)c(O)c1)C(=O)O (stereo not drawn)  2.35%
4. O=c1cc(-c2ccc(O)cc2)oc2cc(O[C@H]3OC(CO)C(O)C(O)C3O)cc(O)c12 (stereo partly drawn)  -2.49%
5. O=c1ccc2ccc(O)cc2o1  -6.53%
6. COC(=O)C1=CO[C@@H](C)[C@H]2CN3CCc4c([nH]c5ccccc45)[C@@H]3C[C@H]12  -9.43%
